# Unmarked numbers belong to inactive results.
# Test system: Scedosporium aurantiacum CBS 136046
# Assay: growth inhibition relative to DMSO control (OD600); higher = more antifungal activity, active = 80 or more; extreme values may be limits of the assay
# Settings: 5 µM; 72 h; 37 °C
# 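Note: conidia screened in RPMI 1640 medium under 5% CO2, growth read by spectrophotometer, medium with 0.5% DMSO serving as the untreated reference.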
row,SMILES,growth inhibition
1,COc1ccc(C)cc1NC(=O)c1ccc(S(=O)(=O)N2CCCCC2)cc1,32.4%
2,CCOc1ccc(/C=N/NC(=O)C2CC2c2ccc(C(C)(C)C)cc2)cc1OCC (stereo unspecified),18.4%
3,CCCCCCCCC(CP(=O)(O)C(C)N)C(=O)O (stereo unspecified),6.14%
4,Nc1cccc(-c2nc(N)nc(NC3Cc4ccccc4C3)n2)c1,21.5%
5,N[C@H]1CCC[C@H]1C(=O)O,4.68%
6,O=C(O)c1sccc1S(=O)(=O)n1ccc2cc(Br)ccc21,14.6%

# Reference: the supplement of paper PMC9897528
